Screening results as filed in PubChem.
An excerpt weighted towards active compounds, which were near 8.1% of everything screened.
KB-3-1 cytotox – kills parental KB-3-1 adenocarcinoma cells; KB-3-1 viability, CellTiter-Glo ATP luminescence, 72 h; Potency, µM (highest dose often 46.1 µM), usual class: cytotoxic; 400,000 compounds, 1.4% hits; AID 1347075; note: nearly all actives have a fitted effect of over 60% in size
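Parental KB-3-1 adenocarcinoma cells in phenol-red-free DMEM with 10% FBS were pin-treated with compounds at several concentrations, incubated 72 h at 37 °C, and viability read by CellTiter-Glo luminescence; concentration-effect curves were fitted after normalization.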
MCF10A rerep – inducers of DNA re-replication in MCF 10A breast cells; 350,000 compounds, 2.9% hits; AID 624296; Potency, µM (titrated, usually from 46.1 µM), hits mostly activators; MCF 10A DNA re-replication, Hoechst nuclear intensity, 48 h; note: nearly all actives have a fitted effect of over 50% in size
SW480 rerep – DNA re-replication induction in SW480 cells. SW480 DNA re-replication, Hoechst DNA content imaging, 48 h. Potency, µM (doses to about 46.1 µM), actives largely listed as activators. 340,000 compounds, 1.8% hits. AID 624297; note: nearly all actives have a fitted effect of over 55% in size
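Hoechst fluorescence of nuclei (405 nm excitation, 500-530 nm emission) measured by plate-scanning imager after 48 hr compound exposure at 37 C; re-replication scored as increased number of nuclei with elevated intensity.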
ELG1 DNA repair – blocks ELG1-dependent DNA repair in HEK293T cells; HEK293T ELG1-luciferase reporter, luminescence, 16 h; DNA damage induced by 5-fluorouridine; Potency, µM (titrated, usually from 46.1 µM), most hits filed as inhibitors; 330,000 compounds, 2.3% hits; AID 504467; note: nearly all actives have a fitted effect of over 55% in size
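5-Fluorouridine DNA damage + compound/DMSO, 2,000 cells/well, 16 h, 37 °C/5% CO2. ONE-Glo, 30 min RT, luminescence. Readout = decrease in reporter signal.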
KB-V1 MDR tox – KB-V1 MDR subline cytotoxicity | AID 1347076 | KB-V1 MDR cells viability, CellTiter-Glo, 72 h | Potency, µM (titrated, usually from 46.1 µM), most hits filed as cytotoxic | 400,000 compounds, 3.4% hits; note: nearly all actives have a fitted effect of over 60% in size
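Compound-treated KB-V1 multidrug-resistant cells, 72 h, 37 degrees C; viability by CellTiter-Glo. Fitted qHTS curves give the values.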
Hits are given with their value; – = inactive; ? = inconclusive; · = not tested or not shown; [ ] = dose if it differs, or a comment. Calls come from the whole dose curve; as a rule, active = well fitted curve in the direction sought with a large enough effect; inconclusive = small, poorly fitted or top-dose-only effect, or another doubt; inactive = no such curve, though single readings can be large; an effect the other way counts as inactive or inconclusive.

SMILES	KB-3-1 cytotox	MCF10A rerep	SW480 rerep	ELG1 DNA repair	KB-V1 MDR tox
Cc1ccc(NC(=S)NC(=O)c2c(-c3ccccc3Cl)noc2C)cc1	–	–	–	–	21µM
O=[N+]([O-])c1ccc(/C=N/Nc2ccnc3cc(Cl)ccc23)o1	–	–	3.66µM	–	–
CCc1noc(C)c1C(=O)Nc1nc(-c2ccc(OC)cc2OC)cs1	–	–	–	?	–
C[C@H](CO)N1C[C@H](C)[C@@H](CN(C)S(C)(=O)=O)OCc2cnnn2CCCC1=O	–	·	·	·	–
CCCCn1c(N)c(N(CCC(C)C)C(=O)c2ccc([N+](=O)[O-])s2)c(=O)[nH]c1=O	–	23µM	?	–	–
Cc1nc2ccccn2c1C(=O)CSc1ccccc1Cl	?	–	–	–	16µM
CCN(Cc1ccccc1)C(=S)Nc1cc(C(=O)OC)ccc1C(=O)OC	–	–	–	?	15µM
CCOC(=O)c1cc(-c2ccc(Cl)cc2)nc2c1c(C)nn2CCC#N	–	?	–	?	–
Cc1cc(C)c(C)c(S(=O)(=O)NCc2ccncc2)c1C	–	?	–	2.9µM	–
CC(=O)c1cccc(NC(=O)c2cc(-c3ccco3)nc3ccccc23)c1	?	–	–	?	?
Cc1ccc(Cl)cc1NC(=O)C(=O)NCCc1sc(-c2ccc(F)cc2)nc1C	–	·	·	·	–
COc1cc(C(=O)O)c2c(c1C)OC(=O)c1c(C)cc(O)c(C=O)c1O2	–	–	–	·	–
Cc1ccc(CCNC(=O)c2cc3sccc3n2Cc2ccc(C)cc2)cc1	–	·	·	·	–
CCOC(=O)N1CCN(CC(=O)Nc2c(C(=O)OC)[nH]c3cc(C)ccc23)CC1	–	–	–	–	–
O=C(NCC(c1cccs1)N1CCOCC1)C1CCN(S(=O)(=O)c2c(Cl)cccc2Cl)CC1 (configuration not stated)	–	–	–	–	?
Cc1c(CCC(=O)NCCCn2ccnc2)c(=O)oc2c(C)c3occ(C(C)(C)C)c3cc12	–	?	21µM	–	–
COc1ccc(NC2=NC3(CCCCC3)N=C(N)N2)cc1	–	–	–[9.22 µM]	–	–
Oc1ccc(N=Nc2cccc(C(F)(F)F)c2)cc1C=Nc1ccc(N2CCOCC2)cc1	–	5.8µM	?	–	–
c1ccc(C[n+]2c(-c3ccccc3)csc2Nc2ccccc2)cc1	21µM	–	–	?	16µM
Cc1ccc(C)c(S(=O)(=O)N2CCN(C(=O)Cc3c(F)cccc3Cl)CC2)c1	–	–	–	?	7.3µM
CCOc1ccc(S(=O)(=O)N(CC(=O)N/N=C/c2cccs2)c2ccc(C)cc2)cc1	–	–	–	–	23µM
COc1ccccc1-c1cc(C(F)(F)F)nc(N2CCCCC2)n1	–	–	–	–	–
Cn1c(=O)c2c(n3cnnc13)-c1ccccc1CC21CCCC1	–	–	–	?	23µM
COc1ccccc1CNC(=O)C(=O)NCC(c1ccco1)S(=O)(=O)c1cccs1 (configuration not stated)	–	·	·	·	–
CO[C@H]1CN(C)C(=O)c2cc(NS(=O)(=O)c3ccccc3)ccc2OC[C@@H](C)N(Cc2ccccn2)C[C@@H]1C	–	·	·	·	–
SMILES	KB-3-1 cytotox	MCF10A rerep	SW480 rerep	ELG1 DNA repair	KB-V1 MDR tox
CCOc1cc2[nH]c(=O)n(CCC(=O)N3CCN(c4ccccc4OC)CC3)c(=O)c2cc1OCC	–	–	–	–	–
COCCN(C(=O)CCC(=O)Nc1nccs1)C(C(=O)NCCC(C)C)c1ccc(OC)cc1 (configuration not stated)	–	–	–	–	–
CCCCCCCOC(=O)C[N+](C)(C)CCOC1CC2CCC1(C)C2(C)C (configuration not stated)	21µM	?	?	?	–
COc1ccccc1N=C1NC(=O)/C(=C/c2ccc(N(C)C)cc2)S1	10µM	9.2µM	4.1µM	?	7.3µM
CCOc1ccc(S(=O)(=O)Nc2cc(SCC(=O)O)c(O)c3ccccc23)cc1	?	?	–	?	?
CCOc1ccc(N(C)C(=O)C2CCN(S(=O)(=O)c3ccc4c(c3)CCCN4C(C)=O)CC2)cc1	–	·	·	·	?
COc1cc(Nc2ccccc2Cl)c([N+](=O)[O-])nc1[N+](=O)[O-]	–	?	4.6µM	–	–
CN(C)S(=O)(=O)c1ccc(C(=O)Nc2nc(-c3ccccc3)c(C(=O)c3ccccc3)s2)cc1	–	–	–	–	16µM
COc1ccccc1C(=O)Nc1ccccc1N1CCN(C(=O)c2ccc(Cl)cc2)CC1	?	–	–	15µM	–
O=C(Nc1ccccc1N1CCOCC1)C1CCN(S(=O)(=O)c2ccccc2F)CC1	–	–	–	–	8.2µM
CC(C)CC(=O)Nc1ccc(C(=O)NNC(=S)NC(=O)C2CCCCC2)cc1	–	–	–	–	10µM
Cc1cc(C)nc(SCC(=O)c2ccc3c(c2)OCCO3)n1	–	15µM	–	–	?
Cc1ccc(C)c2[nH]c(=O)c(C(c3nnnn3C(C)(C)C)N3CC=C(c4ccc(F)cc4)CC3)cc12 (configuration not stated)	–	?	0.16µM	7.3µM	?
O=C(CCl)N=c1sccn1Cc1cccc2ccccc12	?	?	?	–	?
CCc1nc2c(cnn2-c2ccc(F)cc2)c(=O)n1-c1ccc(N2CCC(C)CC2)cc1	–	–	–	16.4µM	–
Cc1ccc(Cn2c(=O)n(CC3CCC(C(=O)N4CCOCC4)CC3)c(=O)c3sccc32)cc1 (configuration not stated)	–	·	·	·	–
O=c1c(S(=O)(=O)c2ccc(Cl)cc2)cn(Cc2ccc(F)cc2)c2ccc(F)cc12	–	·	·	·	–
CCCc1nc2n[nH]c(N)c2c2c1CCCC2	–	–	–	–	–
CCCNc1nc(Nc2ccc(C)c(Cl)c2)c2cnn(C)c2n1	–	–	–	14.6µM	–
CCCCc1ccc(NC(=O)Cn2cnc3c2c(=O)n(C)c(=O)n3C)cc1	–	·	·	·	?
CCCSc1nnc(NC(=O)c2cc(=O)c3ccccc3o2)s1	–	·	·	·	?
COc1ccc(Nc2ccnc(Nc3ccc(OC)cc3)n2)cc1	?	23µM	?	?	16µM
Cc1nc([N+](=O)[O-])c(Br)n1CC(=O)c1cccc([N+](=O)[O-])c1	–	21µM	?	–	–
CCOC(=O)c1[nH]c2ccc(OC)cc2c1NC(=S)N1CCN(C(=O)OCC)CC1	–	–	–	–	–
CC(NC(=O)CCC(=O)c1ccc(F)cc1)C1CC2CCC1C2 (configuration not stated)	–	10µM	?	–	–
CCN(CC)S(=O)(=O)c1ccc(C(=O)N2CCN(c3ncccn3)CC2)cc1	–	–	–	?	–
COc1cc(/C=N/Nc2nc(C)cc(C)n2)ccc1OC(=O)c1ccco1	–	–	–	–	–
Oc1ccc(Cl)cc1-c1cc(-c2cccc(Br)c2)n[nH]1	?	?	–	?	21µM
